The record followed here is PubChem BioAssay (EPA / NIEHS).

Experiment [1] can be described thus: ATG_PPRE_CIS: Attagene CIS-FACTORIAL HepG2 Assay for human Peroxisome Proliferator-activated Response Element (PPRE) (AID 2282958). The note with it: HepG2 PPRE cis-element reporter, Attagene transcription factor profiling; actives raise or lower the signal. The method in brief:
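HepG2 cells transiently transfected with multiplexed cis-element reporter units measure endogenous transcription factor activity. After 24 h compound exposure, reporter mRNA is quantified by RT-PCR, 6-FAM labeling, HpaI digestion and capillary electrophoresis; bidirectional fits are made against DMSO baseline.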

A short description of experiment [2]: ATG_RORE_CIS: Attagene CIS-FACTORIAL HepG2 Assay for human RAR-related Orphan Receptor Element (RORE) (AID 2282959). Conditions: HepG2 Attagene cis-factorial RORE reporter, mRNA; actives raise or lower the signal. The method in brief: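 HepG2 cells transiently transfected with multiple cis-element reporter transcription units, exposed to chemical for 24 h. Reporter mRNA quantified by RT-PCR, 6-FAM primer-extension labeling, HpaI digestion and capillary electrophoresis; bidirectional fit versus DMSO baseline.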

Experiment [3] is described as follows: ATG_Sox_CIS: Attagene CIS-FACTORIAL HepG2 Assay for human SRY-box transcription factor (SOX) (AID 2282960). The note with it: HepG2 Attagene cis-factorial SOX reporter, mRNA; actives raise or lower the signal. The method in brief:
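HepG2 cells transiently transfected with cis-element-driven multiple reporter transcription units, dosed 24 h; reporter mRNA measured by RT-PCR, FAM labelling, HpaI digestion and capillary electrophoresis. Bidirectional fit versus DMSO baseline.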

The target of experiment [4] is Transcription factor Sp1 (Homo sapiens) (UniProt P08047). Kind of experiment: ATG_Sp1_CIS: Attagene CIS-FACTORIAL HepG2 Assay for human Specificity Protein 1 (Sp1) (AID 2282961). Conditions: HepG2 Sp1 cis-reporter transcription, actives raise or lower the signal. The method in brief: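 HepG2 cells transiently transfected with multiple reporter transcription units driven by cis-regulatory elements; Sp1-responsive reporter mRNA measured 24 h after dosing by RT-PCR and capillary electrophoresis fluorescence, fitted bidirectionally against DMSO baseline.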
Transcription factor Sp1 (Homo sapiens), sequence (P08047 whole entry, looked up): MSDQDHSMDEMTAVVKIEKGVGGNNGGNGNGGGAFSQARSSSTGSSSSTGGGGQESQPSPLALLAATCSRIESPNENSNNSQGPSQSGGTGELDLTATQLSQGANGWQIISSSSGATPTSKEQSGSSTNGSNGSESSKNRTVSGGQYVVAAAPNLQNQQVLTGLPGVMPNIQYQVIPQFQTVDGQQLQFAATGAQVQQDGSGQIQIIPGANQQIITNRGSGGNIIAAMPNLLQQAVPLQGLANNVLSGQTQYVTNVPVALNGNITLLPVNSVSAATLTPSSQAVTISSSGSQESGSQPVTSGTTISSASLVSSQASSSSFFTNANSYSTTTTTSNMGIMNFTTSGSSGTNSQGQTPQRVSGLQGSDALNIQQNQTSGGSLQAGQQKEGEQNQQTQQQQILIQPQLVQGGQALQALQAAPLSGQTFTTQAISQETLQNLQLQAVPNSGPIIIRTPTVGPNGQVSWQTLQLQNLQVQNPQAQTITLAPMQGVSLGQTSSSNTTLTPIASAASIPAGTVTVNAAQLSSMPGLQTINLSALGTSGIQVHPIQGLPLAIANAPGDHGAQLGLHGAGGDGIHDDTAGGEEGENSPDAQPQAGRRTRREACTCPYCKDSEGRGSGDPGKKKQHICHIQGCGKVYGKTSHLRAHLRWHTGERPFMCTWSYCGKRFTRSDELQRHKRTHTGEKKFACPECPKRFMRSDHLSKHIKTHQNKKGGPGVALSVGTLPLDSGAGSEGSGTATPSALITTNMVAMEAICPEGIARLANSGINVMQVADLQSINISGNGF

Experiment [5] can be described thus: ATG_SREBP_CIS: Attagene CIS-FACTORIAL HepG2 Assay for human Sterol Regulatory Element Binding (SREBP) (AID 2282962). The note with it: HepG2 Attagene cis-factorial SREBP reporter, mRNA; actives raise or lower the signal. The method in brief: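 mRNA induction of transfected cis-promoter reporters in HepG2 cells, 24 h post-dose. Detection: RT-PCR with 6-FAM-labelled products, HpaI digest, capillary electrophoresis. DMSO served as negative control and baseline.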

In experiment [6] the target is Signal transducer and activator of transcription 3 (Homo sapiens) (UniProt P40763). Kind of experiment: ATG_STAT3_CIS: Attagene CIS-FACTORIAL HepG2 Assay for human Signal Transducer and Activator of Transcription 3 (STAT3) (AID 2282963). The note with it: HepG2, Attagene cis-factorial STAT3 reporter transcription; actives raise or lower the signal. Put shortly:
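HepG2 cells transiently transfected with multiple cis-element-driven reporter units report endogenous transcription factor activity. After 24 h compound exposure, reporter mRNA is measured by RT-PCR, 6-FAM labelling, HpaI digestion and capillary electrophoresis. Fitted bidirectionally versus DMSO.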

A short description of experiment [7]: ATG_TA_CIS: Attagene CIS-FACTORIAL HepG2 Assay for human TA Basal Promoter (AID 2282964). The note with it: HepG2 Attagene CIS-factorial TA basal promoter reporter; actives raise or lower the signal. Put shortly: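 Background internal-marker endpoint from a 52-component HepG2 cis-reporter panel. Cells treated 24 h; reporter transcripts quantified via RT-PCR and CE fluorescence against DMSO baseline.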

A short description of experiment [8]: ATG_TCF_b_cat_CIS: Attagene CIS-FACTORIAL HepG2 Assay for human T-Cell-Factor with beta-catenin (TCF/b-cat) (AID 2282965). Conditions: HepG2 TCF/beta-catenin cis-reporter transcription, actives raise or lower the signal. The method in brief: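 HepG2 cells transiently transfected with cis-promoter-driven multiplexed reporter units; reporter mRNA measured 24 h after dosing by RT-PCR, FAM labelling, HpaI digestion and capillary electrophoresis. Bidirectional fitting relative to DMSO baseline.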

The nature of experiment [9]: ATG_TAL_CIS: Attagene CIS-FACTORIAL HepG2 Assay for human TAL Basal Promoter (AID 2282966).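 Note: background control endpoint measuring basal TAL promoter reporter mRNA not a specific factor.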 The note with it: HepG2 Attagene cis-factorial TAL promoter reporter; actives raise or lower the signal. Put shortly: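 HepG2 cells were transiently transfected with promoter-driven multiplexed reporter units and dosed for 24 h. Reporter mRNA was measured by RT-PCR with capillary electrophoresis fluorescence; bidirectional fits used DMSO as baseline, serving as a background control.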

Experiment [10] in a line: ATG_TGFb_CIS: Attagene CIS-FACTORIAL HepG2 Assay for human Transforming Growth Factor (TGF) (AID 2282967). Conditions: HepG2 Attagene CIS TGFb reporter, mRNA transcription; actives raise or lower the signal. Put shortly: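 Liver HepG2 line, cis-factorial reporter panel, 24 h dosing. Quantitation: RT-PCR products labeled with 6-FAM, cut with HpaI, resolved by capillary electrophoresis; DMSO-referenced bidirectional analysis.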

Experiment [11] is described as follows: ATG_VDRE_CIS: Attagene CIS-FACTORIAL HepG2 Assay for human Vitamin D Receptor Element (VDRE) (AID 2282968). The note with it: HepG2 VDRE cis-reporter transcription, actives raise or lower the signal. The method in brief: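 Transiently transfected HepG2 cells carrying cis-regulated reporter transcription units were exposed for 24 h. Reporter mRNA was measured by RT-PCR with fluorescent labelling and capillary electrophoresis, and fitted in both directions against DMSO.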

The target of experiment [12] is Estrogen receptor (Homo sapiens) (UniProt P03372). The experiment is described as follows: ATG_ERa_TRANS: Attagene TRANS-FACTORIAL HepG2 Assay for human Estrogen Receptor alpha (ERa) (AID 2282970; active = hit-call score of the fitted dose curve at least 0.9, where 1 is the maximum). Conditions: HepG2 Attagene TRANS ERa GAL4 reporter, mRNA. Put shortly:
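HepG2 cells transiently transfected with multiplexed GAL4-UAS reporter units; ERa activity read via exogenous chimeric NR-Gal4 protein. After 24 hour compound exposure, reporter mRNA measured by RT-PCR with 6-FAM labelling and capillary electrophoresis; gain-of-signal fitted relative to DMSO.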

For experiment [13], the target named is X-box-binding protein 1 (Homo sapiens) (UniProt P17861). The experiment is described as follows: ATG_Xbp1_CIS: Attagene CIS-FACTORIAL HepG2 Assay for human X-box Binding Protein 1 (XBP1) (AID 2282972). The note with it: HepG2 XBP1 cis-element reporter, Attagene multiplex; actives raise or lower the signal. The method in brief:
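Fluorescence-labelled cDNA fragments from reporter transcripts, separated by capillary electrophoresis, give the signal. Source: HepG2 cells transfected with promoter-driven reporter units, harvested 24 h post-dose. DMSO served as reference for bidirectional curve fitting.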

The target of experiment [14] is Glucocorticoid receptor (Homo sapiens) (UniProt P04150). Kind of experiment: ATG_GR_TRANS: Attagene TRANS-FACTORIAL HepG2 Assay for human Glucocorticoid Receptor (GR) (AID 2282978; active = hit-call score of the fitted dose curve at least 0.9, where 1 is the maximum;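 note: activators score as hits since higher reporter transcript over DMSO is fitted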). The note with it: HepG2 Attagene TRANS GR reporter, mRNA transcription. The method in brief:
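HepG2 cells transiently transfected with multiplexed reporter units in which chimeric NR-GAL4 proteins drive GAL4-UAS reporters; 24 h compound exposure. Reporter mRNA measured by RT-PCR, 6-FAM labelling, HpaI digestion and capillary electrophoresis; gain-of-signal fitted versus DMSO.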

Experiment [15] concerns the target Bile acid receptor (Homo sapiens) (UniProt Q96RI1). Kind of experiment: ATG_FXR_TRANS: Attagene TRANS-FACTORIAL HepG2 Assay for Farnesoid X Receptor (FXR) (AID 2282979; active = hit-call score of the fitted dose curve at least 0.9, where 1 is the maximum;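 note: hits raise reporter mRNA above DMSO so AC50 marks FXR activation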). The note with it: HepG2 Attagene TRANS FXR-GAL4 reporter transcription. Put shortly:
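HepG2 cells transiently transfected with reporter constructs in which a chimeric FXR-GAL4 protein drives a GAL4-UAS reporter; 24 h compound exposure. Reporter mRNA measured by RT-PCR, FAM labelling, HpaI digestion and capillary electrophoresis; gain-of-signal versus DMSO.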

Experiment [16] addresses Nuclear receptor subfamily 1 group I member 3 (Homo sapiens) (UniProt Q14994). The experiment is described as follows: ATG_CAR_TRANS: Attagene TRANS-FACTORIAL HepG2 Assay for human Constitutive Androstane Receptor (CAR) (AID 2282969; active = hit-call score of the fitted dose curve at least 0.9, where 1 is the maximum;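 note: activators raise reporter mRNA above DMSO so AC50 marks induction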). Conditions: HepG2 Attagene TRANS-FACTORIAL CAR reporter. Put shortly: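 HepG2 cells transiently transfected with GAL4-UAS reporter units; TRANS format reads activity of exogenous chimeric NR-Gal4 protein. After 24 h dosing, reporter mRNA quantified by RT-PCR, 6-FAM labelling and capillary electrophoresis; gain of signal fitted against DMSO.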

Experiment [17] can be described thus: ATG_M_19_TRANS: Attagene TRANS-FACTORIAL HepG2 Assay for M19 Transcription Factor (Internal Marker) (AID 2282974; active = hit-call score of the fitted dose curve at least 0.9, where 1 is the maximum). The note with it: HepG2 Attagene TRANS-FACTORIAL M19 internal marker reporter. Put shortly:
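HepG2 cells transiently transfected with multiple GAL4-UAS reporter transcription units were exposed to chemicals for 24 h. Reporter mRNA was read by RT-PCR, 6-FAM primer extension, HpaI digestion and capillary electrophoresis; gain of signal fitted relative to DMSO.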

The nature of experiment [18]: ATG_GAL4_TRANS: Attagene TRANS-FACTORIAL HepG2 Assay for GAL4 (Internal Marker) (AID 2282976; active = hit-call score of the fitted dose curve at least 0.9, where 1 is the maximum). The note with it: HepG2 Attagene TRANS GAL4 internal marker reporter. The method in brief: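 HepG2 cells transiently transfected with multiplexed GAL4-UAS reporter constructs were dosed for 24 h. Reporter mRNA was measured by RT-PCR, 6-FAM primer extension, HpaI digestion and capillary electrophoresis, and gain of signal was fitted relative to DMSO.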

Records with an inconclusive call do not appear. More than one record can exist for a structure, and the calls need not agree. Activity calls are given as the source filed them. Rule for the calls, unless noted: active = hit-call score of the fitted dose curve at least 0.9, where 1 is the maximum; inactive = score below 0.9.

X-box-binding protein 1 (Homo sapiens), sequence (P17861 whole entry, looked up, the tested form may be a part): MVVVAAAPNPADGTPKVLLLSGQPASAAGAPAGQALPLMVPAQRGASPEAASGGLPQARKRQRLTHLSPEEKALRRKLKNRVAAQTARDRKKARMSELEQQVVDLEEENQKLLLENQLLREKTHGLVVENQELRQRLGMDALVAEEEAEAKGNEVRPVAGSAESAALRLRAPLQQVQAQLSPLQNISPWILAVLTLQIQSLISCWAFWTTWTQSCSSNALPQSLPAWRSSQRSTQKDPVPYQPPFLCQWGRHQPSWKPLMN
Bile acid receptor (Homo sapiens), sequence (Q96RI1 whole entry, looked up, the tested form may be a part): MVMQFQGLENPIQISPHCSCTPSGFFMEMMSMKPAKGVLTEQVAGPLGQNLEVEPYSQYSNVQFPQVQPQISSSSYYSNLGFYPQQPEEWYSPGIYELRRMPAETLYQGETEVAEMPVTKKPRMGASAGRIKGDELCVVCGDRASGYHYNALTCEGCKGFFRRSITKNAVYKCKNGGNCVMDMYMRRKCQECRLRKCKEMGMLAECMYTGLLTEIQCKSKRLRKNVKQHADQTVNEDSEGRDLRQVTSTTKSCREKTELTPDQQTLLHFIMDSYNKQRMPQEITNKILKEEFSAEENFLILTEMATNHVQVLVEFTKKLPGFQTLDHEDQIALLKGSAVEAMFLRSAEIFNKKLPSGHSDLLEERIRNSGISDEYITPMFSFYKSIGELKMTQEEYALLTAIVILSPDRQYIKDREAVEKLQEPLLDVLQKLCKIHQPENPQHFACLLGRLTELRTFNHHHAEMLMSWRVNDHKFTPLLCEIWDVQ
Signal transducer and activator of transcription 3 (Homo sapiens), sequence (P40763 whole entry, looked up): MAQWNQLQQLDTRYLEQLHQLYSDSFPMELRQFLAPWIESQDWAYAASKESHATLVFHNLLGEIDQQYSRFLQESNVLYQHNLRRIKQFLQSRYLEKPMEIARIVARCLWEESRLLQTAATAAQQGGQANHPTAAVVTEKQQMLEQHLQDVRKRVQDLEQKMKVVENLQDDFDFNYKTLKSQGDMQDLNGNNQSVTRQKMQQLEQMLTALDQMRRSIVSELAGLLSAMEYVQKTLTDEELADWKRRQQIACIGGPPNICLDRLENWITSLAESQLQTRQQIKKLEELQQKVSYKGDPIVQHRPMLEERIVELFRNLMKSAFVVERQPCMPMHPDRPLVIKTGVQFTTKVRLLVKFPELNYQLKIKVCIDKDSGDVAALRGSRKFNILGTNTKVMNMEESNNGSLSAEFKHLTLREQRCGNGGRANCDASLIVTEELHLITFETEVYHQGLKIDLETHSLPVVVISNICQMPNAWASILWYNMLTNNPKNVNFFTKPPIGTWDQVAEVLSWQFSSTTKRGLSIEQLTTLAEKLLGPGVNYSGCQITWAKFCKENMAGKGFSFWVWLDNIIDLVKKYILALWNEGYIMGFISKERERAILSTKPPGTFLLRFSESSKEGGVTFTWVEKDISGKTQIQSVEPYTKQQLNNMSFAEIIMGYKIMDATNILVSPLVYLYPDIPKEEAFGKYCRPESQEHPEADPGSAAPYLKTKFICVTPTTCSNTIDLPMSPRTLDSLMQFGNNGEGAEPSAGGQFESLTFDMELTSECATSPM
Nuclear receptor subfamily 1 group I member 3 (Homo sapiens), sequence (Q14994 whole entry, looked up, the tested form may be a part): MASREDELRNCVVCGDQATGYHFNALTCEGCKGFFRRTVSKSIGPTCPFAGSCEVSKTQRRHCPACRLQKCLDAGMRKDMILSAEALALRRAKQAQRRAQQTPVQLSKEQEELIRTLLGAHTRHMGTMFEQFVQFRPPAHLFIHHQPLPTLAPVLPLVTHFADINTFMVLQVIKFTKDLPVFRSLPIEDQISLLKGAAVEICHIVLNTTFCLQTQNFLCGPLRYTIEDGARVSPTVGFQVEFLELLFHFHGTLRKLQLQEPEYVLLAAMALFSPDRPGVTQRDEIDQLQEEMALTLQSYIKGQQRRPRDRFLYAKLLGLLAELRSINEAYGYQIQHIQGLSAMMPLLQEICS
Estrogen receptor (Homo sapiens), sequence (P03372 whole entry, looked up, the tested form may be a part): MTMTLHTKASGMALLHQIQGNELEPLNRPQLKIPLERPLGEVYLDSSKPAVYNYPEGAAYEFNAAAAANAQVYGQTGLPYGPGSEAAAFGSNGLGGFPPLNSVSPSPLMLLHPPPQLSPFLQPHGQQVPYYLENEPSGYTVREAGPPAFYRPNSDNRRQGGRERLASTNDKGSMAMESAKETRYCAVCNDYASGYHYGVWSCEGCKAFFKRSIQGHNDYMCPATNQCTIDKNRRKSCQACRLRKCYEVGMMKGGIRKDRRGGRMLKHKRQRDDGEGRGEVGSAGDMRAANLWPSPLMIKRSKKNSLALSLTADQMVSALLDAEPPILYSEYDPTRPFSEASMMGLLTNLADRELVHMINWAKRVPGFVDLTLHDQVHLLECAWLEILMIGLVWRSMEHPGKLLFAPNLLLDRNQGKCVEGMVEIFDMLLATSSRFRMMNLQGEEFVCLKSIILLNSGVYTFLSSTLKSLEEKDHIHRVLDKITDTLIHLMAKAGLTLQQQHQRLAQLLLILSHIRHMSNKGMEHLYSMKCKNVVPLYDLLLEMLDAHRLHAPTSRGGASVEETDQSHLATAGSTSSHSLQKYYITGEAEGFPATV
Glucocorticoid receptor (Homo sapiens), sequence (P04150 whole entry, looked up, the tested form may be a part): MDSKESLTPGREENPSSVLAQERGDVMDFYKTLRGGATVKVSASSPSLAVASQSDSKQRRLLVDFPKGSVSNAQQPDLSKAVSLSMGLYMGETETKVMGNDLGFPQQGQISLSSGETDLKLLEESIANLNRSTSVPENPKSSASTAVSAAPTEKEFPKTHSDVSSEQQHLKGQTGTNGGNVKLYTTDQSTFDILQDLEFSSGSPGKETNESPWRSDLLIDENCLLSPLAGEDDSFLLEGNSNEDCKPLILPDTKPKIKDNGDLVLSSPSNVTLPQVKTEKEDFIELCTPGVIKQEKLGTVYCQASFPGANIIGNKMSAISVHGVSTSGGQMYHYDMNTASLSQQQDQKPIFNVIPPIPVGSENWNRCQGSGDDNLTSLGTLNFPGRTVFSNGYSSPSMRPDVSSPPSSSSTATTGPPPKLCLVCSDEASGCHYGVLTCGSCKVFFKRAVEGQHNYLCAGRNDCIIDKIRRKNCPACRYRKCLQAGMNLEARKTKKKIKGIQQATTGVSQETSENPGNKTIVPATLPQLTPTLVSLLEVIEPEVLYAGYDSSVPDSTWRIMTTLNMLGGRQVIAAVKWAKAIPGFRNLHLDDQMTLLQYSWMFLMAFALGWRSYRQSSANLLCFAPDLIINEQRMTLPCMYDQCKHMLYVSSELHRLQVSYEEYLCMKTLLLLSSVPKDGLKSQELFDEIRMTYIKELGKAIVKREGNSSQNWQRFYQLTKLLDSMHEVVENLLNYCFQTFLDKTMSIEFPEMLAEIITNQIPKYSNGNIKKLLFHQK

As for `Clc1ccc(C2(Cn3cncn3)CC(Br)CO2)c(Cl)c1` (stereo unspecified), the AC50 in experiment [1] is 99.5 µM (active); in [2], 70.7 µM (active); in experiment [5], 8.75 µM (active); in [11], 6.89 µM (active); in experiment [12] it was 6.86 µM (active). Besides, the compound was called inactive in experiment [3], in experiment [4], in experiment [6], in experiment [7], in [8] and in experiment [9]. Moreover, the compound was classed as inactive in experiment [10], in experiment [13], in experiment [14] and in [15].

As for `Oc1cccc2cccnc12`, the compound was called inactive in experiment [1], in experiment [2], in [3], in [4], in [5] and in [6]. Besides, the compound was classed as inactive in [7], in [8], in experiment [9], in [10], in [11] and in experiment [13]. Moreover, the result in experiment [15] was inactive. Further, the AC50 in experiment [11] was 67.9 µM (active).

Turning to `CCCCCCCCc1ccc(O)cc1`, the compound was called inactive in [1], in experiment [2], in [3], in experiment [4], in experiment [5] and in experiment [6]. Besides, the result in experiment [7], in [8], in experiment [9], in experiment [10], in experiment [11] and in experiment [16] was inactive. The outcome in experiment [13], in [17] and in [18] was inactive. In experiment [11], the AC50 was 18.9 µM (active).

On to `COS(=O)(=O)c1ccc(C)cc1`, for which the result in experiment [1], in experiment [2], in experiment [3], in experiment [4], in experiment [5] and in [6] was inactive. The result in experiment [7], in [8], in experiment [9], in experiment [10], in experiment [11] and in experiment [12] was inactive. Moreover, the result in experiment [13], in [17], in experiment [18] and in experiment [15] was inactive.
